Data taken from PubChem BioAssay (EPA / NIEHS).
Records with an inconclusive call do not appear. Calls of active or inactive are those of the source. The calls were made as follows, unless noted: active = hit-call score of the fitted dose curve at least 0.9, where 1 is the maximum; inactive = score below 0.9. Peptide text beside a SMILES is read from it.

Tests used:
[1] = molecular target: Paired box protein Pax-6 (Homo sapiens) (UniProt P26367); experiment: ATG_Pax6_CIS: Attagene CIS-FACTORIAL HepG2 Assay for human Paired Box 6 (PAX6) (AID 2282956); details: HepG2 CIS-FACTORIAL PAX6 reporter transcription, RNA readout; actives raise or lower the signal
Method in brief: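 Fluorescent RT-PCR products separated by capillary electrophoresis report PAX6-linked promoter mRNA in HepG2 cells 24 h post-dose. Curves fitted bidirectionally, DMSO as negative control.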

[2] = ATG_PXRE_CIS: Attagene CIS-FACTORIAL HepG2 Assay for human Pregnane X Receptor Element (PXRE) (AID 2282957); details: HepG2 Attagene CIS-FACTORIAL PXRE reporter, mRNA; actives raise or lower the signal
Method in brief: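 Reporter transcripts under endogenous PXR-responsive cis-regulation quantified from total RNA of transfected HepG2 cells 24 h post-dosing, via RT-PCR with fluorescent primer extension and capillary electrophoresis. Gain or loss of signal fitted against DMSO baseline.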

[3] = ATG_PPRE_CIS: Attagene CIS-FACTORIAL HepG2 Assay for human Peroxisome Proliferator-activated Response Element (PPRE) (AID 2282958); details: HepG2 PPRE cis-element reporter, Attagene transcription factor profiling; actives raise or lower the signal
Method in brief: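 After human HepG2 hepatoma cells were transiently transfected with cis-promoter reporter constructs, they were exposed to test chemicals for 24 hours. Reporter RNA was then reverse-transcribed, PCR-amplified, FAM-labeled, HpaI-digested and quantified by capillary electrophoresis.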

[4] = ATG_Sox_CIS: Attagene CIS-FACTORIAL HepG2 Assay for human SRY-box transcription factor (SOX) (AID 2282960); details: HepG2 Attagene cis-factorial SOX reporter, mRNA; actives raise or lower the signal
Method in brief: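 Using transiently transfected HepG2 cells, reporter transcription driven by cis elements was assessed 24 h after dosing. Signal was fluorescence of capillary-separated RT-PCR products, with DMSO defining baseline activity.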

[5] = molecular target: Transcription factor Sp1 (Homo sapiens) (UniProt P08047); experiment: ATG_Sp1_CIS: Attagene CIS-FACTORIAL HepG2 Assay for human Specificity Protein 1 (Sp1) (AID 2282961); details: HepG2 Sp1 cis-reporter transcription, actives raise or lower the signal
Method in brief: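 After transient transfection of HepG2 cells with cis-promoter reporter units and 24 h chemical treatment, reporter transcripts were quantified by RT-PCR and capillary electrophoresis fluorescence. Gain- and loss-of-signal fitted against DMSO.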

[6] = ATG_SREBP_CIS: Attagene CIS-FACTORIAL HepG2 Assay for human Sterol Regulatory Element Binding (SREBP) (AID 2282962); details: HepG2 Attagene cis-factorial SREBP reporter, mRNA; actives raise or lower the signal
Method in brief: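 Endogenous factor activity is measured in HepG2 through multiplexed reporter units under cis-element control. Following a 24 h incubation, reporter transcripts are reverse-transcribed, PCR-amplified and sized by capillary electrophoresis; activity is fitted in both directions relative to DMSO.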

[7] = molecular target: Signal transducer and activator of transcription 3 (Homo sapiens) (UniProt P40763); experiment: ATG_STAT3_CIS: Attagene CIS-FACTORIAL HepG2 Assay for human Signal Transducer and Activator of Transcription 3 (STAT3) (AID 2282963); details: HepG2, Attagene cis-factorial STAT3 reporter transcription; actives raise or lower the signal
Method in brief: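 Readout is reporter transcript quantified by RT-PCR and capillary electrophoresis, with 6-FAM primer extension and HpaI digestion. Total RNA is taken 24 h after dosing transiently transfected HepG2 carrying cis-regulated reporter units. Bidirectional fit against DMSO.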

[8] = ATG_TA_CIS: Attagene CIS-FACTORIAL HepG2 Assay for human TA Basal Promoter (AID 2282964); details: HepG2 Attagene CIS-factorial TA basal promoter reporter; actives raise or lower the signal
Method in brief: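 Multiplexed mRNA reporter assay, HepG2, 24 h. Reporter cDNA amplified, 6-FAM primer-extended, HpaI-cut, CE-sized; DMSO = negative control and baseline.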

[9] = ATG_TCF_b_cat_CIS: Attagene CIS-FACTORIAL HepG2 Assay for human T-Cell-Factor with beta-catenin (TCF/b-cat) (AID 2282965); details: HepG2 TCF/beta-catenin cis-reporter transcription, actives raise or lower the signal
Method in brief: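 Endogenous TCF/LEF activity read as reporter transcript level via RT-PCR and capillary electrophoresis fluorescence in transfected HepG2, 24 h exposure; gain or loss of signal fitted against DMSO controls.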

[10] = ATG_TAL_CIS: Attagene CIS-FACTORIAL HepG2 Assay for human TAL Basal Promoter (AID 2282966); details: HepG2 Attagene cis-factorial TAL promoter reporter; actives raise or lower the signal;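 also: background control endpoint measuring basal TAL promoter reporter mRNA not a specific factor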
Method in brief: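 Background-control endpoint: basal TAL promoter reporter transcripts in transiently transfected HepG2, measured 24 h after dosing. Read-out by RT-PCR with fluorescent primer extension and capillary electrophoresis; gain or loss of signal fitted relative to DMSO.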

[11] = ATG_TGFb_CIS: Attagene CIS-FACTORIAL HepG2 Assay for human Transforming Growth Factor (TGF) (AID 2282967); details: HepG2 Attagene CIS TGFb reporter, mRNA transcription; actives raise or lower the signal
Method in brief: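 Transcript-level reporter readout: HepG2 transfectants, 24 h exposure, RNA to cDNA, reporter-specific PCR, fluorescent primer extension, capillary sizing against ROX standards. Gain- or loss-of-signal relative to DMSO.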

[12] = ATG_VDRE_CIS: Attagene CIS-FACTORIAL HepG2 Assay for human Vitamin D Receptor Element (VDRE) (AID 2282968); details: HepG2 VDRE cis-reporter transcription, actives raise or lower the signal
Method in brief: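 Readout is VDRE-driven reporter mRNA reflecting endogenous factor activity in human HepG2 cells, sampled 24 h post-dose. Quantification used labelled RT-PCR products separated by capillary electrophoresis; bidirectional analysis relative to DMSO.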

[13] = molecular target: Estrogen receptor (Homo sapiens) (UniProt P03372); experiment: ATG_ERa_TRANS: Attagene TRANS-FACTORIAL HepG2 Assay for human Estrogen Receptor alpha (ERa) (AID 2282970; active = hit-call score of the fitted dose curve at least 0.9, where 1 is the maximum); details: HepG2 Attagene TRANS ERa GAL4 reporter, mRNA
Method in brief: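 Reporter transcripts were measured 24 h after dosing by RT-PCR with fluorescent primer extension and capillary electrophoresis. The system is transiently transfected HepG2 expressing exogenous NR-Gal4 chimeras driving GAL4-UAS reporters; DMSO is the baseline.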

[14] = molecular target: X-box-binding protein 1 (Homo sapiens) (UniProt P17861); experiment: ATG_Xbp1_CIS: Attagene CIS-FACTORIAL HepG2 Assay for human X-box Binding Protein 1 (XBP1) (AID 2282972); details: HepG2 XBP1 cis-element reporter, Attagene multiplex; actives raise or lower the signal
Method in brief: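 Multiplexed cis-reporter readout in transfected HepG2 liver cells. Exposure lasted 24 hours. Activity in either direction was fitted against DMSO as negative control and baseline.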

[15] = ATG_GAL4_TRANS: Attagene TRANS-FACTORIAL HepG2 Assay for GAL4 (Internal Marker) (AID 2282976; active = hit-call score of the fitted dose curve at least 0.9, where 1 is the maximum); details: HepG2 Attagene TRANS GAL4 internal marker reporter
Method in brief: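 In transfected human HepG2 liver cells dosed 24 h, GAL4 reporter mRNA serves as a baseline marker. Detection by RT-PCR with fluorescent capillary electrophoresis, activity fitted upward relative to DMSO.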

[16] = ATG_RORE_CIS: Attagene CIS-FACTORIAL HepG2 Assay for human RAR-related Orphan Receptor Element (RORE) (AID 2282959); details: HepG2 Attagene cis-factorial RORE reporter, mRNA; actives raise or lower the signal
Method in brief: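 Measured here: transcript induction of a cis-regulated reporter in HepG2 cells transiently transfected via FuGene 6. After 24 h, RNA was processed by RT-PCR and fluorescent capillary electrophoresis; DMSO defined baseline activity.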

[17] = ATG_M_19_TRANS: Attagene TRANS-FACTORIAL HepG2 Assay for M19 Transcription Factor (Internal Marker) (AID 2282974; active = hit-call score of the fitted dose curve at least 0.9, where 1 is the maximum); details: HepG2 Attagene TRANS-FACTORIAL M19 internal marker reporter
Method in brief: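 Gain-of-signal in reporter mRNA, relative to DMSO, was scored from capillary electrophoresis fluorescence. HepG2 cells carried transiently transfected multiple reporter transcription units and were incubated with test chemicals for 24 h.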

X-box-binding protein 1 (Homo sapiens), sequence (P17861 whole entry, looked up): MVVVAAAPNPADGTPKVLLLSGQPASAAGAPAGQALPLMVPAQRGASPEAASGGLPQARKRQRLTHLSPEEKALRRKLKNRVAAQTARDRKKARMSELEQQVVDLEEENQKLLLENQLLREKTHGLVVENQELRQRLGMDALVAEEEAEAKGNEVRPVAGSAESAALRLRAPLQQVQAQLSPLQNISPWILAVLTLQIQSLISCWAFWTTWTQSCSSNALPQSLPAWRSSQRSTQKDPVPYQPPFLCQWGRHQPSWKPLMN
Transcription factor Sp1 (Homo sapiens), sequence (P08047 whole entry, looked up): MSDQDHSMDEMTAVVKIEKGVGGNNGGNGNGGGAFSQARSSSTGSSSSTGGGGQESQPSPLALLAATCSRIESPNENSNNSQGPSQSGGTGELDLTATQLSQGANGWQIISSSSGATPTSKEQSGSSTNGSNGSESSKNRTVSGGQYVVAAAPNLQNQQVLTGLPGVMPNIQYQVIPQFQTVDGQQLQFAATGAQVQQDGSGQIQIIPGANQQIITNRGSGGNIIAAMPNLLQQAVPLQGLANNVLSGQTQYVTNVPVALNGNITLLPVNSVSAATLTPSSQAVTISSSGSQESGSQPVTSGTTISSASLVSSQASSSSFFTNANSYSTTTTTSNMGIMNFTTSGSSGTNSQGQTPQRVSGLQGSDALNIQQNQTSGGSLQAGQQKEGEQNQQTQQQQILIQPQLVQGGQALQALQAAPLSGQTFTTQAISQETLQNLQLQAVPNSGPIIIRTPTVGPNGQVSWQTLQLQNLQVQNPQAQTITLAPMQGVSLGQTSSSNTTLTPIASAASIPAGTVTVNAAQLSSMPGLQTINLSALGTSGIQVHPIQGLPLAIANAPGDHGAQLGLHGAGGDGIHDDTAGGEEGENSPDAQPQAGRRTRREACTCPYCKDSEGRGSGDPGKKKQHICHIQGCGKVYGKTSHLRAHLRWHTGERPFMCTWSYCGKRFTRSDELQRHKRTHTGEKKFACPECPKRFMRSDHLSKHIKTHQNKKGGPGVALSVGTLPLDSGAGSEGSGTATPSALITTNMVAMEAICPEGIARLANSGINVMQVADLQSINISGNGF
Paired box protein Pax-6 (Homo sapiens), sequence (P26367 whole entry, looked up): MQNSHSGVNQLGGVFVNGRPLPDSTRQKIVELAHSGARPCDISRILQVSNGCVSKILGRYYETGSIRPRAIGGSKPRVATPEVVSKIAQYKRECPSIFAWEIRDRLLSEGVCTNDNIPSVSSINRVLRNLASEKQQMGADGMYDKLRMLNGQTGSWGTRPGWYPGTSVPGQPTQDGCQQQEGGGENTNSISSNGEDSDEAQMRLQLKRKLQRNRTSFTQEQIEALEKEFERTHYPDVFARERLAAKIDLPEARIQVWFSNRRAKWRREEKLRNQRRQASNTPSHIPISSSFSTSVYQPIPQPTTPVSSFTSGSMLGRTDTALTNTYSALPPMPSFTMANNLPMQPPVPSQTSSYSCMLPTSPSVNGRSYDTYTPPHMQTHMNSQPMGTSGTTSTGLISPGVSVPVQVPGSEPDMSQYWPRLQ
Estrogen receptor (Homo sapiens), sequence (P03372 whole entry, looked up, the tested form may be a part): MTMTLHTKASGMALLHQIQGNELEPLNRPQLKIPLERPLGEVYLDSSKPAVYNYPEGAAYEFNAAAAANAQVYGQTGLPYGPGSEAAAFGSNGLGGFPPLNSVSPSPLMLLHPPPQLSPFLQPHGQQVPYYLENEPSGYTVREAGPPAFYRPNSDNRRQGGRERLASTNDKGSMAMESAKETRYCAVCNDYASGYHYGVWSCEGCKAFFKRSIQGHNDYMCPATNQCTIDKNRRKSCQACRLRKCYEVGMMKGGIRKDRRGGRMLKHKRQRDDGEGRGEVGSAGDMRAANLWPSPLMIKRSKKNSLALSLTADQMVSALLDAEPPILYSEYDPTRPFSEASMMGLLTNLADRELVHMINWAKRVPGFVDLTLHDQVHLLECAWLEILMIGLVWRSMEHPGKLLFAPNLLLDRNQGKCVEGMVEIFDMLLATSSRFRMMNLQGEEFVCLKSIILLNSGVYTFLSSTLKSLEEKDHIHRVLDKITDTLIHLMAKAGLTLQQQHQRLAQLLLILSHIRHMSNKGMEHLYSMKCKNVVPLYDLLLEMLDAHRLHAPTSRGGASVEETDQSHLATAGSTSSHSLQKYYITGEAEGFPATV
Signal transducer and activator of transcription 3 (Homo sapiens), sequence (P40763 whole entry, looked up): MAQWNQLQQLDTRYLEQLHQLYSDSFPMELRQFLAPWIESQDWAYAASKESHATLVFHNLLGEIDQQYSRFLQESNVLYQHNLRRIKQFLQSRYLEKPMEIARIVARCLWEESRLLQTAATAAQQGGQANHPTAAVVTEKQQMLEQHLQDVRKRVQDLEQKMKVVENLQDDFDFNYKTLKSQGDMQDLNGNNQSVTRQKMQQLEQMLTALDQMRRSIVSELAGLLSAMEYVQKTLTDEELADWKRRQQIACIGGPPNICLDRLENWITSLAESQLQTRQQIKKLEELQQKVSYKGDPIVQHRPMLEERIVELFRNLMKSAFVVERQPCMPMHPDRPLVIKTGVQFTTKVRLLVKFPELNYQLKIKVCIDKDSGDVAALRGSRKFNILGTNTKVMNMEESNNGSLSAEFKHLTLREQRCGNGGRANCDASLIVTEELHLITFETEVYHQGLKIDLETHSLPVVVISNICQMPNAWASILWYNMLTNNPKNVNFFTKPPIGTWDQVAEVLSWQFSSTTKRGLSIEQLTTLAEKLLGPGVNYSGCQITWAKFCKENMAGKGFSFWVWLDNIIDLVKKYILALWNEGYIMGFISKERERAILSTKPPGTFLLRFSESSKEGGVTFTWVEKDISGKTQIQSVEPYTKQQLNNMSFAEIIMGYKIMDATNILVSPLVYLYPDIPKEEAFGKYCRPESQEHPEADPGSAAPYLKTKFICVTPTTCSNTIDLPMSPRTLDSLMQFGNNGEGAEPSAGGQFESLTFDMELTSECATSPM

Cc1cc(C)n(CO)n1
outcome [1]: inactive
outcome [2]: inactive
outcome [3]: inactive
outcome [4]: inactive
outcome [5]: inactive
outcome [6]: inactive
outcome [7]: inactive
outcome [8]: inactive
outcome [9]: inactive
outcome [10]: inactive
outcome [11]: inactive
outcome [12]: inactive
outcome [13]: inactive
outcome [14]: inactive
outcome [15]: inactive

CC12CCC(CC1)C(C)(C)O2
outcome [1]: inactive
outcome [2]: inactive
outcome [3]: inactive
outcome [16]: inactive
outcome [4]: inactive
outcome [5]: inactive
outcome [6]: inactive
outcome [7]: inactive
outcome [8]: inactive
outcome [9]: inactive
outcome [10]: inactive
outcome [11]: inactive
outcome [12]: inactive
outcome [14]: inactive
outcome [15]: inactive

COC(=O)[C@H](Cc1ccccc1)NC(=O)[C@@H](N)CC(=O)O (H-Asp-Phe-OMe)
outcome [1]: inactive
outcome [2]: inactive
outcome [3]: inactive
outcome [16]: inactive
outcome [4]: inactive
outcome [6]: inactive
outcome [7]: inactive
outcome [8]: inactive
outcome [9]: inactive
outcome [10]: inactive
outcome [11]: inactive
outcome [13]: inactive
outcome [14]: inactive

CCOC(=O)C1=NOC(c2ccccc2)(c2ccccc2)C1
outcome [1]: inactive
AC50 [2]: 18.3 µM (active)
outcome [3]: inactive
outcome [16]: inactive
outcome [4]: inactive
outcome [5]: inactive
outcome [8]: inactive
outcome [9]: inactive
outcome [10]: inactive
outcome [11]: inactive
outcome [12]: inactive
outcome [13]: inactive
outcome [14]: inactive

CCCCC/C=C\C/C=C\CCCCCCCC(=O)O
AC50 [1]: 133 µM (active)
AC50 [2]: 64.1 µM (active)
AC50 [3]: 35.1 µM (active)
AC50 [16]: 39.6 µM (active)
outcome [4]: inactive
outcome [6]: inactive
outcome [7]: inactive
AC50 [8]: 100 µM (active)
outcome [9]: inactive
AC50 [10]: 100 µM (active)
outcome [11]: inactive
outcome [12]: inactive
outcome [13]: inactive
AC50 [14]: 147 µM (active)
outcome [17]: inactive
